Experimental data from publication PMC6792352, “Limited Chemical Structural Diversity Found to Modulate Thyroid Hormone Receptor in the Tox21 Chemical Library” (Environmental Health Perspectives, 2019).
Where a name gives a salt, the structure may show the parent alone.

These compounds were tested on thyroid hormone receptor (endogenous TRα and TRβ). Conditions: read-out: Average AC50 (uM) GH3-TRE-Antag, antagonist mode, 1 nM T3, no GH3 cytotoxicity hit.
Parameters: species or system GH3-TRE-Luc (rat pituitary); GH3-TRE-Luc luciferase reporter, antagonist mode against 1 nM T3, loss of signal, qHTS

| SMILES | AC50 |
| --- | --- |
| CC(C)(C)c1ccc(OC(=O)c2ccccc2O)cc1 [4-tert-Butylphenyl salicylate] | > 90 µM |
| CC/C=C/CCCCCCCCC1CC(=O)OC1=O (stereo not drawn) [(Tetrapropenyl)succinic anhydride] | 65.5 µM |
| S=P(N1CC1)(N1CC1)N1CC1 [Thiotepa] | 37.9 µM |
| NNc1ccc(C(=O)O)cc1 [4-Hydrazinobenzoic acid hydrochloride] | 84.8 µM |
| CCCCCCCCCCCCCCC(Br)C(=O)O (stereo not drawn) [2-Bromohexadecanoic acid] | 53.6 µM |
| Cc1ccc(Cl)c(Nc2ccccc2C(=O)O)c1Cl [Meclofenamate sodium] | 30.6 µM |
| COc1ccc(N=[N+]([O-])c2ccc(OC)cc2)cc1 [4-Azoxyanisole] | 30.2 µM |
| O=C(O)Cn1c(C(=O)Nc2nc(-c3ccccc3Cl)cs2)cc2ccccc21 [Lintitript] | > 50 µM |
| O=C(CCCN1CCC(C(=O)c2ccc(F)cc2)CC1)c1ccc(F)cc1 [Lenperone] | 44.5 µM |
| O=C(CCCN1CCC(O)(c2ccc(Br)cc2)CC1)c1ccc(F)cc1 [Bromperidol] | 12.9 µM |
| C=C(C)CN(CC)c1c([N+](=O)[O-])cc(C(F)(F)F)cc1[N+](=O)[O-] [Ethalfluralin] | > 90 µM |
| CCCCCCCCCCCCNC(=N)N [Dodine] | 2.89 µM |
| Brc1ccc(Oc2ccccc2)cc1 [p-Bromodiphenyl ether] | 44.7 µM |
| CC(C)C(O)(c1ccc(OC(F)(F)F)cc1)c1cncnc1 (stereo not drawn) [Flurprimidol] | 70.7 µM |
| Nc1nc(N)c2nc(-c3ccccc3)c(N)nc2n1 [Triamterene] | 39.2 µM |
| CCN(Cc1c(F)cccc1Cl)c1c([N+](=O)[O-])cc(C(F)(F)F)cc1[N+](=O)[O-] [Flumetralin] | 39.8 µM |
| OCc1c2ccccc2cc2ccccc12 [9-Anthracenemethanol] | 64.3 µM |
| c1cc2c(c(NC3=NCCN3)c1)CCCC2 [Tramazoline tosylate] | 37.5 µM |
| CC(=O)OC(c1ccccc1)C(Cl)(Cl)Cl (stereo not drawn) [2,2,2-Trichloro-1-phenylethyl acetate] | 55.4 µM |
| CCCCCCCCCC(C)C=O (stereo not drawn) [2-Methylundecanal] | 40.2 µM |
| CC(C)(C)c1cccc(C(C)(C)C)c1O [2,6-Di-tert-butylphenol] | 25.4 µM |
| O=S(=O)(c1cccc2cnccc12)N1CCCNCC1 [Fasudil hydrochloride] | 30.1 µM |
| CCCCCCCCCCO[C@@H]1O[C@H](CO)[C@@H](O)[C@H](O)[C@H]1O [Decyl beta-D-glucopyranoside] | 68.4 µM |
| CCCCCCCCCCCCCCNCCO [Myralact] | 22.8 µM |
